Out of some 360,000 compounds screened, about 2,400 (0.67%) were called active. Rule as the data show it: active = enhancement above about 30%; inactive = the rest. The full list was thinned out, with actives kept by preference.
What follows are compounds tested against Thyrotropin-releasing hormone receptor (Homo sapiens) (UniProt P34981) (assay: qHTS for Small Molecule Agonists and Allosteric Enhancers of Human TRH Receptor: Primary Screen for Enhancers). Conditions: TRHR cells, fluo-8 calcium fluorescence, EC20 TRH enhancement; at 2 µM; hits give high values.
Chain of Thyrotropin-releasing hormone receptor (Homo sapiens) (P34981 whole entry, looked up): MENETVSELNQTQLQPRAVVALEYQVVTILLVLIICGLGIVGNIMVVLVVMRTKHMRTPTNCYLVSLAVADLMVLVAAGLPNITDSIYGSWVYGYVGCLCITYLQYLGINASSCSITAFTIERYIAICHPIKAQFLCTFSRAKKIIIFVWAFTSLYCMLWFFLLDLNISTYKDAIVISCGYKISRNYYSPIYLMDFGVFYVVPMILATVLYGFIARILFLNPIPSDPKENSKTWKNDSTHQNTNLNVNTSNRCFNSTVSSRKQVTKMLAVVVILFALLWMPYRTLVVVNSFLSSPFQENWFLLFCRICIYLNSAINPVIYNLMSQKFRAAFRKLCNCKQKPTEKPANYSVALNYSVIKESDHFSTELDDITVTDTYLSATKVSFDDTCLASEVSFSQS
Outline: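 TRHR-expressing cells loaded with fluo-8 calcium dye were read kinetically (ex 480/em 530) during compound addition, then stimulated with an EC20 of TRH (10 nM final). Enhancement of the Gq-mediated intracellular calcium response was scored.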
Also: 0% is about no effect.

enhancement, inactive:
Cc1nc2nc(NCc3cccc(Br)c3)[nH]n2c(=O)c1Cc1ccccc1 2.4%
O=C(CSc1cn(CC(=O)N2CCOCC2)c2ccccc12)Nc1ccccc1 -5.59%
O=C1C(F)N([S+](=O)([O-])c2ccc3c(c2)OCCO3)CCN1[S+](=O)([O-])c1c(F)cccc1F (stereo not given) 3.19%
CCn1c(CN2CCC(C)CC2)nc2cc(NC(=O)c3ccccc3[N+](=O)[O-])ccc21 3.72%
CCOc1ccc(NC(=O)CSc2c3c(nc4ccccc24)CCCC3)cc1 -3.93%
CC(=O)N1CCCc2cc(S(=O)(=O)N3CCC(C(=O)NCc4ccc(C)cc4)CC3)ccc21 4%
CCOc1ccc(CNC(=O)c2cc(=O)[nH]c3ccc(S(=O)(=O)N4CCCCC4)cc23)cc1 5.17%
COc1cc(C(=O)NCC(=O)NCCSc2ccc(Br)cc2)cc(OC)c1OC 1.93%
O=C(CSc1nccn1Cc1ccc(F)cc1)NCc1ccccc1 1.55%
CN(C)c1ccnc(Oc2ccc(F)cc2)c1C#N 4.36%
COc1ccc(-c2csc(-c3c(N)c(C(=O)c4ccc(OC)c(OC)c4)n4ccccc34)n2)cc1 0.214%
COC(=O)c1c(NC(=O)c2ccc(Cl)c(Cl)c2)sc2c1CCCC2 12.7%
O=C(NCCCNCc1ccccc1)c1ccc(/C=N/O)nc1 15.9%
O=C(NC1CCCCCCC1)c1cccs1 -1.69%
CCOc1ccc(CNC(=O)c2ccc3nc(CC)c(CC)nc3c2)cc1OC 1.32%
O=C(CNC(=O)c1ccco1)OCC(=O)c1ccccc1 14.7%
CCCOc1ccc(Cc2c(O)nc(N)[nH]c2=O)cc1C 5.99%
COc1cccc(NC(=O)CN2C(=O)c3ccccc3Sc3ncccc32)c1 2.38%
COc1ccccc1-c1cc2nc(C)c(CCC(=O)O)c(C)n2n1 5.74%
Cn1c(=O)c2c(ncn2CC(=O)Nc2cccc(C(F)(F)F)c2)n(C)c1=O -2.46%
Cc1nc2sc(C)c(C)n2c(=O)c1S(=O)(=O)NCCc1ccc(Cl)cc1 2.98%
O=C(Nc1ccc(-c2nc3cc(NC(=O)c4ccccc4Cl)ccc3o2)cc1)c1ccccc1Cl -6.24%
Cn1nnnc1Sc1ncnc2scc(-c3ccccc3[N+](=O)[O-])c12 -1.81%
COc1ccc(OC)c(-c2noc(N3CCN(c4cc(Cl)ccc4C)CC3)n2)c1 -2.59%
Cc1ccc(CCNC(=O)c2ccc3c(c2)N(Cc2cc(C)ccc2C)C(=O)c2ccccc2S3=O)cc1 (stereo not given) 26.1%
Cn1c(=O)c2c(SCC(=O)NCC3CCCO3)nc(-c3ccccc3F)nc2n(C)c1=O (stereo not given) -1.86%
O=C(COC(=O)c1ccc(O)cc1O)NNC(=O)c1cccs1 6.82%
COC(=O)c1ccccc1NC(=O)c1ccc(C#N)cc1 6.65%
CN(C)c1ccc(C(=O)NCC(=O)OC(C(=O)Nc2cc(C(F)(F)F)ccc2Cl)c2ccccc2)cc1 (stereo not given) -3.56%
CCOC(=O)C1=C(O)/C(=C/c2ccc(OCC(=O)Nc3ccc(C)cc3)cc2)N=C1C -0.756%
Cc1ccc(SCC(=O)Nc2ccc3oc(-c4ccccc4F)nc3c2)cc1 -1.22%
CCCNc1ncnc2c1c(-c1ccccc1)cn2-c1ccc(OCC)cc1 -5.52%
O=C(NC1C2CC3CC(C2)CC1C3)c1ccc(N2CCNCC2)c([N+](=O)[O-])c1 (stereo not given) 2.28%
Cc1nnc(SCC(=O)NCc2ccccc2Cl)c2nn(-c3ccccc3)c(C)c12 4.74%
CCOc1cc(-c2nnc(SCC(=O)NC3CCCCC3)nc2-c2ccc(OC)c(OCC)c2)ccc1OC -3.44%
CCOC(=O)C1CCN(C(=O)Nc2cccc(OC)c2)CC1 -1.73%
COc1ccc(CNC(=O)c2cc3cccc(OC)c3oc2=O)cc1 5.25%
CC1=CC(C)(C)N(C(=O)CSc2nccn2C)c2cc(C)ccc21 -7.93%
CCC(=O)N1c2ccccc2CC1C(=O)N1CCN(c2ccccc2)CC1 (stereo not given) -2.98%
Cc1cc2c(s1)c1cnn(Cc3cc(F)c(Cl)cc3Cl)c(=O)c1n2C -6.51%

enhancement, active:
Cc1nn(C)cc1N1C(=O)c2cccc3c(N)ccc(c23)C1=O 30%
CC(C)c1nnc(NC(=O)CCC(=O)N2CCN(c3cccc(Cl)c3)CC2)s1 44.3%
Cc1ccc(S(=O)(=O)N2CCN(C)CC2)cc1 33.6%
COc1ccccc1-c1nnc(C2CCN(C(=O)c3ccc(Cl)cc3)CC2)o1 49.9%
CC(NC(=O)c1ccc(N2CCNCC2)c([N+](=O)[O-])c1)C12CC3CC(CC(C3)C1)C2 (stereo not given) 31.1%
Cc1cc(C)c2oc(C(=O)Nc3ccc(S(=O)(=O)N4CCCCCC4)cc3)cc(=O)c2c1 48.6%
CSCCC(C(=O)NC1=NCCS1)N1C(=O)c2ccccc2C1=O (stereo not given) 33.2%
CCOC(=O)c1ccc(COC(=O)CCc2nc(-c3ccccc3)c(-c3ccccc3)o2)cc1 31.7%
O=C(C1Cc2ccccc2CN1C(=O)c1ccco1)N1CCN(c2ccccc2)CC1 (stereo not given) 36%
CCOc1ccc(C(C)=O)cc1COC(=O)CNC(=O)c1cccs1 34.6%

— PubChem BioAssay AID493056 (National Center for Advancing Translational Sciences (NCATS), 2011)
